Laboratory results taken from PubChem BioAssay (NCI).
Compounds without any hit were thinned out: in the full panel of roughly 79,000, 15% have a hit. Values without a mark were called inactive. Active and inactive are the calls of the source. No stated cut-off is given here; in the data, active means growth inhibition above about 70%; inactive means the rest.

What was measured:
[1] = NCI Yeast Anticancer Drug Screen. Data for the rad52 strain (AID 147);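 further: 0% = growth of vehicle-treated control cultures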; settings: S. cerevisiae rad52 mutant growth inhibition, active compounds read high
Outline: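 Here a repair-compromised yeast strain receives each compound; its growth is then quantified and normalised to vehicle-only controls.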

[2] = NCI Yeast Anticancer Drug Screen. Data for the wt1 strain (AID 149);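 further: 0% = growth of vehicle-treated wt1 cultures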; settings: S. cerevisiae wt1 strain (SPY 50644) growth inhibition, active compounds read high
Outline: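 The wt1 strain was treated with compounds, and growth was compared with vehicle-treated cultures to give inhibition.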

[3] = NCI Yeast Anticancer Drug Screen. Data for the mgt1 strain (AID 153); settings: S. cerevisiae mgt1 mutant growth inhibition, active compounds read high
Outline: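 Measured: inhibition of mgt1 yeast growth by compound, normalized to vehicle-treated cultures.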

[4] = NCI Yeast Anticancer Drug Screen. Data for the rad50 strain (AID 155);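 further: 0% = growth of vehicle-only cultures of the same strain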; settings: S. cerevisiae rad50 strain growth inhibition, active compounds read high
Outline: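 Cells are treated with compound, grown, and their growth is then scored against vehicle-only cultures of the same repair-deficient yeast strain.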

[5] = NCI Yeast Anticancer Drug Screen. Data for the mec2-1 strain (AID 157); settings: S. cerevisiae mec2-1 strain, active compounds read high
Outline: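 Using mec2-1 yeast: add compound, measure growth, express inhibition versus vehicle-treated cultures.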

[6] = NCI Yeast Anticancer Drug Screen. Data for the rad14 strain (AID 159);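 further: 0% = growth of vehicle-treated control cultures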; settings: S. cerevisiae rad14 strain growth inhibition, active compounds read high
Outline: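 Readout: yeast growth inhibition, referenced to vehicle-only cultures. Strain bears a defined alteration in DNA damage repair.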

[7] = NCI Yeast Anticancer Drug Screen. Data for the sgs1 mgt1 strain (AID 161);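 further: 0% = growth of cultures given vehicle only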; settings: S. cerevisiae sgs1 mgt1 strain, active compounds read high
Outline: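 Percent growth inhibition was derived by comparing compound-exposed mutant yeast with vehicle-exposed cultures. The strain carries alterations in DNA damage repair.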

[8] = NCI Yeast Anticancer Drug Screen. Data for the CLN2oe strain (AID 163);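 further: 0% = growth of vehicle-only control cultures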; settings: S. cerevisiae CLN2oe strain, active compounds read high
Outline: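 Whole-cell yeast growth assay. A strain engineered for altered cell-cycle control received compound, and inhibition relative to vehicle-treated cultures was recorded.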

[9] = NCI Yeast Anticancer Drug Screen. Data for the cln2 rad14 strain (AID 165);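 further: 0% = growth equal to vehicle treated cultures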; settings: S. cerevisiae cln2 rad14 strain, active compounds read high
Outline: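 Yeast strain cln2 rad14, bearing defects in cell cycle control and DNA repair, serves as the test system; values reflect growth inhibition compared with vehicle.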

[10] = NCI Yeast Anticancer Drug Screen. Data for the bub3 strain (AID 167); settings: S. cerevisiae bub3 mutant strain, active compounds read high
Outline: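 Part of a panel of yeast mutants defective in DNA damage repair or cell cycle regulation. Each strain is grown with compound, and inhibition is calculated relative to solvent-treated cultures.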

[11] = NCI Yeast Anticancer Drug Screen. Data for the wt2 strain (AID 169);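 further: 0% = growth of vehicle-treated yeast cultures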; settings: S. cerevisiae wt2 strain growth inhibition, active compounds read high
Outline: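 Treated yeast vs. vehicle-treated yeast: growth inhibition determined.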

[12] = NCI Yeast Anticancer Drug Screen. Data for the mlh1 strain (AID 171);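 further: 0% = growth of vehicle-treated control cultures of the same strain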; settings: S. cerevisiae mlh1 strain growth inhibition, active compounds read high
Outline: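 A yeast strain with a defined genetic lesion serves as the test organism. Cultures receive compound or vehicle, and growth is measured.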

[13] = NCI Yeast Anticancer Drug Screen. Data for the sgs1 strain (AID 173);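 further: 0% = growth of vehicle-only control cultures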; settings: S. cerevisiae sgs1 mutant, active compounds read high
Outline: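 A genetically defined yeast mutant is incubated with the test compound, and its growth is compared to that of the same strain given vehicle.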

[14] = NCI Yeast Anticancer Drug Screen. Data for the mlh1 rad18 strain (AID 175); settings: S. cerevisiae mlh1 rad18 strain growth inhibition, active compounds read high
Outline: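 Steps: expose repair-defective yeast to compound; measure growth; express inhibition against vehicle-treated controls.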

[15] = NCI Yeast Anticancer Drug Screen. Data for the rad18 strain (AID 177); settings: S. cerevisiae rad18 mutant growth inhibition, active compounds read high
Outline: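 Measured value is growth inhibition of a yeast strain bearing a DNA repair alteration, referenced to vehicle-treated cells.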

[16] = at 5.0 µM (retest, dose inferred, filed as 0.5)
[17] = at 50.0 µM (retest, dose inferred, filed as 5.0)

CC(C)(CN1CCCCC1)C(=O)CC(SCCS(=O)(=O)O)c1ccc(Br)cc1 (stereo not drawn)
growth inhibition ([1]; at 1.2 µM): 1% | growth inhibition ([1]; at 3.7 µM): 6% | growth inhibition ([1]; at 11.0 µM): 9% | growth inhibition ([1]; at 33.0 µM): 22% | growth inhibition ([1]; at 100.0 µM): 54% | growth inhibition ([2]; at 1.2 µM): 3% | growth inhibition ([2]; at 3.7 µM): 6% | growth inhibition ([2]; at 11.0 µM): 9% | growth inhibition ([2]; at 33.0 µM): 11% | growth inhibition ([2]; at 100.0 µM): 24% | growth inhibition ([3]; at 1.2 µM): -1% | growth inhibition ([3]; at 3.7 µM): 0% | growth inhibition ([3]; at 11.0 µM): 8% | growth inhibition ([3]; at 33.0 µM): 21% | growth inhibition ([3]; at 100.0 µM): 59% | growth inhibition ([4]; at 1.2 µM): -2% | growth inhibition ([4]; at 3.7 µM): -5% | growth inhibition [4, 16]: 13% | growth inhibition ([4]; at 11.0 µM): -1% | growth inhibition ([4]; at 33.0 µM): 24% | growth inhibition [4, 17]: 32% | growth inhibition ([4]; at 50.0 µM): 73.8% (active) | growth inhibition ([4]; at 100.0 µM): 50% | growth inhibition ([5]; at 1.2 µM): 1% | growth inhibition ([5]; at 3.7 µM): 6% | growth inhibition [5, 16]: -7% | growth inhibition ([5]; at 11.0 µM): 14% | growth inhibition ([5]; at 33.0 µM): 18% | growth inhibition [5, 17]: 11% | growth inhibition ([5]; at 50.0 µM): 52.9% | growth inhibition ([5]; at 100.0 µM): 36% | growth inhibition ([6]; at 1.2 µM): 6% | growth inhibition ([6]; at 3.7 µM): 19% | growth inhibition ([6]; at 11.0 µM): 42% | growth inhibition ([6]; at 33.0 µM): 39% | growth inhibition ([6]; at 100.0 µM): 51% | growth inhibition [7, 16]: 5% | growth inhibition [7, 17]: 4% | growth inhibition ([7]; at 50.0 µM): 68.5% | growth inhibition ([8]; at 1.2 µM): 2% | growth inhibition ([8]; at 3.7 µM): 4% | growth inhibition ([8]; at 11.0 µM): 13% | growth inhibition ([8]; at 33.0 µM): 25% | growth inhibition ([8]; at 100.0 µM): 33% | growth inhibition [9, 16]: 13% | growth inhibition [9, 17]: 26% | growth inhibition ([9]; at 50.0 µM): 56.7% | growth inhibition ([10]; at 1.2 µM): 1% | growth inhibition ([10]; at 3.7 µM): 6% | growth inhibition [10, 16]: -4% | growth inhibition ([10]; at 11.0 µM): 17% | growth inhibition ([10]; at 33.0 µM): 29% | growth inhibition [10, 17]: 56% | growth inhibition ([10]; at 50.0 µM): 74.7% (active) | growth inhibition ([10]; at 100.0 µM): 61% | growth inhibition ([11]; at 1.2 µM): 1% | growth inhibition ([11]; at 3.7 µM): 3% | growth inhibition ([11]; at 11.0 µM): 11% | growth inhibition ([11]; at 33.0 µM): 24% | growth inhibition ([11]; at 100.0 µM): 46% | growth inhibition ([12]; at 1.2 µM): 3% | growth inhibition ([12]; at 3.7 µM): 6% | growth inhibition ([12]; at 11.0 µM): 17% | growth inhibition ([12]; at 33.0 µM): 26% | growth inhibition ([12]; at 100.0 µM): 52% | growth inhibition ([13]; at 1.2 µM): 2% | growth inhibition ([13]; at 3.7 µM): 11% | growth inhibition ([13]; at 11.0 µM): 28% | growth inhibition ([13]; at 33.0 µM): 42% | growth inhibition ([13]; at 100.0 µM): 62% | growth inhibition [14, 16]: 3% | growth inhibition [14, 17]: 21% | growth inhibition ([14]; at 50.0 µM): 65.2% | growth inhibition ([15]; at 1.2 µM): 2% | growth inhibition ([15]; at 3.7 µM): 15% | growth inhibition ([15]; at 11.0 µM): 29% | growth inhibition ([15]; at 33.0 µM): 25% | growth inhibition ([15]; at 100.0 µM): 55%
